Measured values published in PubChem BioAssay AID2283131 (EPA ToxCast).
Inconclusive results are not listed. Activity calls are given as the source filed them. The calls were made as follows: active = hit-call score of the fitted dose curve at least 0.9, where 1 is the maximum; inconclusive = response in the unintended direction; inactive = score below 0.9.

biological target: human Bruton's Tyrosine Kinase (BTK), BTK (gene 695) (UniProt Q06187); assay: NVS_ENZ_hBTK: NovaScreen (NVS) Enzymatic Assay for human Bruton's Tyrosine Kinase (BTK)
Sequence (Q06187 whole entry, looked up): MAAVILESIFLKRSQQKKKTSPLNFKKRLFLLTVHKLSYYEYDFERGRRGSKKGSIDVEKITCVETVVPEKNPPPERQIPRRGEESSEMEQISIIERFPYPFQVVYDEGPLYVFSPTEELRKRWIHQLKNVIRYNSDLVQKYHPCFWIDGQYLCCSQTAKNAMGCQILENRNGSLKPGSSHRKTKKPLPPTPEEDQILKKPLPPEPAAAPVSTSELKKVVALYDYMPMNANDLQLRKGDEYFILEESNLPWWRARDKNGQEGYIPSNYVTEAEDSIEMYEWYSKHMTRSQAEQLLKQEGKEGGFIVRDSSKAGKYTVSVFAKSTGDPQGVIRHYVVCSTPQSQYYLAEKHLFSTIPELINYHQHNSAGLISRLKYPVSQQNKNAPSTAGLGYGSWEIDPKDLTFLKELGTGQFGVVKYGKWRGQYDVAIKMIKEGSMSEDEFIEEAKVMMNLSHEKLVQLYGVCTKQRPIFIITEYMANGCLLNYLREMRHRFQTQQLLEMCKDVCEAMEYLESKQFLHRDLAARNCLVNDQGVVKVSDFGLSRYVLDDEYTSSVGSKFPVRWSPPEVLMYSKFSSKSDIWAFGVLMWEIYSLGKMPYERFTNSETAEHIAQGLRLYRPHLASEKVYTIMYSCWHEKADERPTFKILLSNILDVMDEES
Experimental: NVS_ENZ_hBTK is a biochemical, single-readout assay that uses extracted gene-proteins in a cell-free assay. Measurements were taken 1 hour after chemical dosing in a 96-well plate.NVS_ENZ_hBTK is one of one assay component(s) measured or calculated from the NVS_ENZ_hBTK assay. It is designed to make measurements of enzyme activity, a form of enzyme reporter, as detected with fluorescence intensity signals by Fluorescence and electrophoretic mobility shift technology.Data from the assay component NVS_ENZ_hBTK was analyzed into 1 assay endpoint. This assay endpoint, NVS_ENZ_hBTK, was analyzed in the positive analysis fitting direction relative to DMSO as the negative control and baseline of activity. Using a type of enzyme reporter, loss-of-signal activity can be used to understand changes in the enzymatic activity as they relate to the gene BTK. Furthermore, this assay endpoint can be referred to as a primary readout, because this assay has produced multiple assay endpoints where this one serves a enzymatic activity function. To generalize the intended target to other relatable targets, this assay endpoint is annotated to the kinase intended target family, where the subfamily is non-receptor tyrosine kinase.
Binding assays used specific radioligands (tritiated, iodinated) with non-radioactive competitive displacement ligands in agonist or antagonist protocols (as indicated) and various reference compounds and inhibitors to titrate specific binding to receptors and transporters. Most enzyme assays (CYPs, kinases, phosphatases, proteases, HDACs) used recombinant protein and specific substrates (fluorescence mostly, some colorimetric and radioactive) and inhibitors, followed by a biochemical separation of substrate and product. All assays for the biochemical HTS were initially run in duplicate at a single concentration (10 uM for CYP450 assays and 25 uM for all others). […] Each assay was run with positive and negative controls, and concurrent controls on every plate. The follow-up (secondary) screen tested active chemical-pairs in concentration series, as well as a few additional assays not tested in the primary screen, some selected negative inactives, and several cases re-run in the concentration series for confirmatory purposes.

Compound | AC50 | outcome
O=S(=O)(O)C(F)(F)C(F)(F)C(F)(F)C(F)(F)C(F)(F)C(F)(F)C(F)(F)C(F)(F)F | 17.4 µM (active) | –
S=C1NCCN1 | – | inactive
Fc1ccc(Oc2ccnc3cc(Cl)cc(Cl)c23)cc1 | – | inactive
N#Cc1c(Cl)c(Cl)c(Cl)c(C#N)c1Cl | – | inactive
O=[N+]([O-])/N=C1\NCCN1Cc1ccc(Cl)nc1 | – | inactive
CCCOc1nn(C(=O)NS(=O)(=O)c2ccccc2C(=O)OC)c(=O)n1C | – | inactive
Cc1ccccc1CO[C@@H]1C[C@@]2(C(C)C)CC[C@]1(C)O2 | – | inactive
O=C(O)C(F)(F)C(F)(F)C(F)(F)C(F)(F)C(F)(F)C(F)(F)C(F)(F)F | – | inactive
CNC(=O)Oc1cccc2c1OC(C)(C)O2 | – | inactive
